Results on 40 compounds are retold here after PubChem BioAssay (NCATS).

Inconclusive results are not listed. Entries that show only a call come without a potency. Active and inactive are the calls of the source. The call rests on the fitted dose curve; in most records, active means well fitted cell-killing curve with a large enough effect; inconclusive means small, poorly fitted or top-dose-only effect, or effect the other way; inactive means no such curve, though single readings can be large or run the other way.
Potency means the concentration at half of the fitted maximal effect.

The assay in a line: Quantitative High-Throughput drug screen in 47 multiple myeloma cell lines against the NCATS MIPE library collection: KMS12PE_JCRB cell viability assay (AID 1918972). Further: nearly all actives have a fitted effect of over 30% in size. As to conditions: KMS12PE myeloma viability, CellTiter-Glo ATP, 48 h; series mostly up to 45.8 µM. The text has this:
PI: Beverly A. Mock Ph.D.
Laboratory of Cancer Biology and Genetics,
Center for Cancer Research, National Cancer Institute,
National Institute of Health, Bethesda, Maryland
Drug resistance and disease progression are common in multiple myeloma (MM) patients, underscoring the need for new therapeutic combinations. […] We hypothesized that effective combinations would reduce MYC expression and enhance p16 activity. […] These preclinical data identify potentially useful drug combinations for evaluation in drug-resistant MM and reveal potential mechanisms of combined drug sensitivity.
Described herein is the primary MIPE qHTS used to cherrypick compounds. Validated compounds were then further tested for potential synergistic activiy.
[1] Peat TJ, Gaikwad SM, Dubois W, Gyabaah-Kessie N, Zhang S, Gorjifard S, Phyo Z, Andres M, Hughitt VK, Simpson RM, Miller MA, Girvin AT, Taylor A, Williams D, D'Antonio N, Zhang Y, Rajagopalan A, Flietner E, Wilson K, Zhang X, Shinn P, Klumpp-Thomas C, McKnight C, Itkin Z, Chen L, Kazandijian D, Zhang J, Michalowski AM, Simmons JK, Keats J, Thomas CJ, Mock BA. Drug combinations identified by high-throughput screening promote cell cycle transition and upregulate Smad pathways in myeloma. Cancer Lett. 2023 Aug 1;568:216284. doi: 10.1016/j.canlet.2023.216284. Epub 2023 Jun 24. PMID: 37356470; PMCID: PMC10408729.
SEQUENCE No. (e.g., 1, 2, 3, etc.); […] (e.g., Cells, Incubation, Reagent, etc.); VALUE and DESCRIPTION.
1; Cells; 5 uL; white, solid bottom 1536-well Greiner assay plate.
2; Compounds; 23 nL; Kalypsis pin tool (Wako USA) equipped with a 1536-well pin head to transfer to the assay plates.
3; Incubation; 48 hours; 37C incubation.
4; Reagent;5uL; CellTiter Glo (Promega).
5; Detector; 425V; Luminescence; Viewlux PerkinElmer.
NOTES (numbers refer to Sequence numbers above)
1. The cell-based screening methods employed in this study were like those previously published. Briefly, the corresponding myeloma cell lines were screened in 1,536-well plates with 500 cells, 5-uL per well for inhibition of cell viability (assessed by measuring ATP levels with CellTiterGlo).
2. NCATS MIPE 4.0 library of approved and investigational drugs were added using the Kalypsis pin tool. Wells treated with DMSO only for 100% viability and media only wells for 0% viability were used as controls.
3. The assay plates were covered and incubated for 48 hours in a 37C, 5% CO2 incubator with controlled humidity.
4. After 48 hours, CellTilter-GloTM luminescent substrate mix (Promega) reagent was added to the assay plate and plates we incubated for 5 min at room temperature.
5. Signal was measured as median relative luminescence units on a ViewLux (PerkinElmer) multiplate reader.
[1] Heske CM, Davis MI, Baumgart JT, Wilson K, Gormally MV, Chen L, Zhang X, Ceribelli M, Duveau DY, Guha R, Ferrer M, Arnaldez FI, Ji J, Tran HL, Zhang Y, Mendoza A, Helman LJ, Thomas CJ. Matrix Screen Identifies Synergistic Combination of PARP Inhibitors and Nicotinamide Phosphoribosyltransferase (NAMPT) Inhibitors in Ewing Sarcoma. Clin Cancer Res. 2017 Dec 1;23(23):7301-7311. doi: 10.1158/1078-0432.CCR-17-1121. Epub 2017 Sep 12. PMID: 28899971; PMCID: PMC6636827.
(In ATP-based viability assays light output follows the ATP content of the culture.)
Consider `COc1ccccc1OCC(O)CN1CCN(CC(=O)Nc2c(C)cccc2C)CC1` (stereo not given), for which the Potency result was “inactive”.

Consider `O=C(c1ccc(F)cc1)C1CCN(CCn2c(=O)[nH]c3ccccc3c2=O)CC1`, for which the Potency entry was “inactive”.

Turning to `CC(C)(Oc1ccc(C2CC2(Cl)Cl)cc1)C(=O)O` (stereo not given), the Potency result is “inactive”.

As for `CN1CCN(CCCN2c3ccccc3Sc3ccc(Cl)cc32)CC1`, the Potency is 8.33 µM (active).

On to `NS(=O)(=O)c1cc2c(cc1Cl)NCNS2(=O)=O`, for which the Potency result was “inactive”.

With `COc1ccc(C2CNC(=O)C2)cc1OC1CCCC1` (stereo not given), the Potency result is “inactive”.

With `COc1nc(C)nc(Cl)c1NC1=NCCN1`, the Potency result is “inactive”.

As to `O=c1[nH]cc(F)c(=O)[nH]1`, the Potency is 4.69 µM (active).

As to `CCOC(=O)C(C)(C)Oc1ccc(Cl)cc1`, the Potency entry is “inactive”.

Take `CC(CCc1ccc(O)cc1)NCCc1ccc(O)c(O)c1` (stereo not given): the Potency was 20.9 µM (active).

As to `C[C@](N)(Cc1ccc(O)c(O)c1)C(=O)O`, the Potency entry was “inactive”.

`CN(C)CCC=C1c2ccccc2C=Cc2ccccc21`: the Potency entry was “inactive”.

`COc1ccccc1N1CCN(CC(O)COc2cccc3ccccc23)CC1` (stereo not given): the Potency result was “inactive”.

With `O=C(Nc1ccc([N+](=O)[O-])cc1Cl)c1cc(Cl)ccc1O`, the Potency is 0.469 µM (active).

`O=C(c1ccc(OCCN2CCCCC2)cc1)c1c(-c2ccc(O)cc2)sc2cc(O)ccc12`: the Potency is 23.5 µM (active).

In the case of `Cc1cn([C@H]2C=C[C@@H](CO)O2)c(=O)[nH]c1=O`, the Potency result is “inactive”.

Regarding `CN1CCC(=C2c3ccccc3C=Cc3ccccc32)CC1`, the Potency was 20.9 µM (active).

For the compound `CC(C)NCC(O)c1ccc(O)c(O)c1` (stereo not given), the Potency is 5.26 µM (active).

As for `NCCc1cnc[nH]1`, the Potency entry was “inactive”.

As for `COc1cc2nc(N3CCN(C(=O)C4COc5ccccc5O4)CC3)nc(N)c2cc1OC` (stereo not given), the Potency was 5.9 µM (active).

In the case of `O=C(C1CCCCC1)N1CC(=O)N2CCc3ccccc3C2C1` (stereo not given), the Potency result was “inactive”.

In the case of `C[C@H]1c2cccc(O)c2C(O)=C2C(=O)[C@]3(O)C(O)=C(C(N)=O)C(=O)[C@@H](N(C)C)[C@@H]3[C@@H](O)[C@@H]21`, the Potency was 29.6 µM (active).

`CC(=O)OCC(CCn1cnc2cnc(N)nc21)COC(C)=O`: the Potency entry was “inactive”.

Regarding `CC(C)(C)C(=O)Oc1ccc(S(=O)(=O)Nc2ccccc2C(=O)NCC(=O)O)cc1`, the Potency result was “inactive”.

Regarding `CN(C)C(=N)N=C(N)N`, the Potency result is “inactive”.

Consider `CCOC(=O)c1ncn2c1CN(C)C(=O)c1cc(F)ccc1-2`, for which the Potency entry was “inactive”.

Take `Nc1ccn([C@H]2CC[C@@H](CO)O2)c(=O)n1`: the Potency entry was “inactive”.

For `CC1(C)O[C@H]2CC(=O)OC[C@]23[C@H]2CC[C@@]4(C)[C@H](c5ccoc5)OC(=O)[C@H]5O[C@]54[C@]2(C)C(=O)C[C@@H]13`, the Potency entry was “inactive”.

As to `CN(CCOc1ccc(NS(C)(=O)=O)cc1)CCc1ccc(NS(C)(=O)=O)cc1`, the Potency entry was “inactive”.

With `COc1cc2c(c(OC)c1OC)-c1ccc(OC)c(=O)cc1[C@@H](NC(C)=O)CC2`, the Potency entry is “inactive”.

Take `COc1ccc2[nH]cc(CCNC(C)=O)c2c1`: the Potency result is “inactive”.

In the case of `C[C@@H]1CC(=O)NN=C1c1ccc(NN=C(C#N)C#N)cc1`, the Potency result is “inactive”.

On to `NCCS(=O)(=O)O`, for which the Potency result was “inactive”.

`CC[C@@]1(O)C(=O)OCc2c1cc1n(c2=O)Cc2cc3c(CN(C)C)c(O)ccc3nc2-1`: the Potency was 2.64 µM (active).

With `CN1C(C(=O)Nc2ccccn2)=C(O)c2ccccc2S1(=O)=O`, the Potency entry is “inactive”.

Turning to `COc1cc2nc(N3CCN(C(=O)c4ccco4)CC3)nc(N)c2cc1OC`, the Potency was 7.43 µM (active).

On to `CC#C[C@]1(O)CC[C@H]2[C@@H]3CCC4=CC(=O)CCC4=C3[C@@H](c3ccc(N(C)C)cc3)C[C@@]21C`, for which the Potency was 0.469 µM (active).

Take `CC1(CN2CCC(n3c(=O)[nH]c4ccccc43)CC2)OCc2ccccc2-n2cccc21` (stereo not given): the Potency result is “inactive”.

`CNCCCC12CCC(c3ccccc31)c1ccccc12`: the Potency is 10.5 µM (active).

Regarding `CN1C2CCC1CC(OC(=O)C(CO)c1ccccc1)C2` (stereo not given), the Potency result is “inactive”.
